Screens (PubChem)
The full list was thinned out, with hits kept by preference.
Methyltransferases – Primary Screen for Target Class Profiling of Small Molecule Inhibitors of Methyltransferases | purified enzyme, MTase-Glo SAH luminescence; stronger effect = lower value | 3.9% of 25,000 active | calls only at 40 µM; call rule not given here
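Each enzyme was assayed with SAM and its substrate. SAH formation detected by MTase-Glo luminescence; single-point 40 uM screen[…].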
MTase-Glo ctr – Counterscreen for Target Class Profiling of Small Molecule Inhibitors of Methyltransferases; shares compounds with Methyltransferases; MTase-Glo coupled enzymes, SAH conversion luminescence, no MTase; Potency, µM (series often up to 57.3 µM), usual class: inhibitors; 6% of 180 active; AID 1745851, 2022; active = well fitted inhibition curve with a large enough effect; inconclusive = small, poorly fitted or top-dose-only effect
Calls only; i = inactive; ? = inconclusive; + = active, no number.

SMILES	Methyltransferases	others
Cc1ccccc1NC(=O)N1Cc2ccccc2-n2cccc2C1c1cccs1 (stereo not drawn)	i
Cc1[nH]c2ccc(Cl)cc2c1CCN(C)C	+
O=C(NCc1ccccc1)N1Cc2ccccc2-n2cccc2C1c1ccc(F)cc1 (stereo not drawn)	i
O=C(NCc1ccccc1)N1Cc2ccccc2-n2cccc2C1c1cccs1 (stereo not drawn)	i
CSc1cccc(NC(=O)N2Cc3ccccc3-n3cccc3C2c2ccc(N(C)C)cc2)c1 (stereo not drawn)	i
N#Cc1ccc(N2CCN(C(=O)COc3ccc4[nH]cc(CCN)c4c3)CC2)cc1	+
CN(C)c1cc2c(cc1Sc1nc3c(N)nccc3n1CCNCC(C)(C)C)OCO2	+
FC(F)(F)CN1C2CCC1CN(c1nnc(Cl)c3ccccc13)C2	i
COc1ccc(NC(=O)N2Cc3ccccc3-n3cccc3C2c2ccccc2C)c(OC)c1 (stereo not drawn)	i
COC(=O)c1cccc(NC(=O)N2Cc3ccccc3-n3cccc3C2c2ccc(OC)c(OC)c2)c1 (stereo not drawn)	i
NC(=O)c1ccc(N2CC3CCC(C2)N3CC(F)(F)F)nn1	+	MTase-Glo ctr=i
NNC(=O)c1ccc(O)cc1	i
Cc1ccccc1C1c2cccn2-c2ccccc2CN1C(=O)Nc1ccccc1Br (stereo not drawn)	i
CCOc1ccc(C2c3cccn3-c3ccccc3CN2C(=O)Nc2ccc(C)c(Cl)c2)cc1 (stereo not drawn)	i
NC(=O)CI	+
Cc1nc(-c2ccccc2)cc([C@H]2CN3CC[C@H]2C[C@@H]3CNS(C)(=O)=O)n1	i
Cc1cccc(NC(=O)N2Cc3ccccc3-n3cccc3C2C)c1C (stereo not drawn)	i
Cc1ccc(CNC(=O)N2Cc3ccccc3-n3cccc3C2c2ccc(N(C)C)cc2)cc1 (stereo not drawn)	i
CCOc1ccc(C2c3cccn3-c3ccccc3CN2C(=O)NCc2ccccc2)cc1 (stereo not drawn)	i
COc1ccc(C2c3cccn3-c3ccccc3CN2C(=O)NCc2ccc(F)cc2)cc1 (stereo not drawn)	i
Cc1ccc(C2c3cccn3-c3ccccc3CN2C(=O)Nc2cccc(Cl)c2)cc1 (stereo not drawn)	i
CSc1ccc(C2c3cccn3-c3ccccc3CN2C(=O)Nc2ccccc2C(F)(F)F)cc1 (stereo not drawn)	i
NCCc1ccc(O)cc1	+
COc1ccc(C2c3cccn3-c3ccccc3CN2C(=O)Nc2ccccc2Cl)cc1 (stereo not drawn)	i
O=C(Nc1ccccc1)N1Cc2ccccc2-n2cccc2C1c1ccccc1Cl (stereo not drawn)	i
SMILES	Methyltransferases	others
O=C(Nc1cccc(Cl)c1)N1Cc2ccccc2-n2cccc2C1c1cccs1 (stereo not drawn)	i
COc1ccc(NC(=O)N2Cc3ccccc3-n3cccc3C2c2cccc(Cl)c2)cc1 (stereo not drawn)	i
CN(CCc1ccccn1)C[C@H]1CN2CC[C@H]1C[C@@H]2CNC(=O)Nc1ccsc1	+	MTase-Glo ctr=i
Cc1ccc(NC(=O)N2Cc3ccccc3-n3cccc3C2c2ccccc2)cc1F (stereo not drawn)	i
CC1C/C=C/C(O)C(O)CC/C=C/c2cc(O)cc(O)c2C(=O)O1 (stereo not drawn)	i
O=C(NCCc1ccccc1)N1Cc2ccccc2-n2cccc2C1c1cc(F)cc(F)c1 (stereo not drawn)	i
CCOC(=O)c1ccccc1NC(=O)N1Cc2ccccc2-n2cccc2C1c1cccs1 (stereo not drawn)	i
CCCNC(=O)N1Cc2ccccc2-n2cccc2C1c1ccc(F)cc1 (stereo not drawn)	i
CCCN(CCC)C1CCc2cccc(O)c2C1 (stereo not drawn)	i
O=C(NCCc1ccccc1)N1Cc2ccccc2-n2cccc2C1c1ccc(F)cc1 (stereo not drawn)	i
